Assay outcomes deposited in PubChem BioAssay by National Center for Advancing Translational Sciences (NCATS).
This excerpt belongs to a sample that is enriched for hits.
Casp7 inh: allosteric or competitive inhibitors of human caspase-7; P55210; AID 889; 0.02% of 75,000 active; Potency, µM (titrated, usually from 57.5 µM), for inactives: top-dose activity change, negative = inhibition, most hits filed as inhibitors; recombinant caspase-7, Ac-DEVD-AFC fluorescence rate; active means well fitted inhibition curve with a large enough effect in the main read-out, with a control signal flat, not every such curve was filed as active; inconclusive means small, poorly fitted or top-dose-only effect, or a change in a side signal; further: % of control where 0% means no effect
UbGFP stabilizer: ubiquitin-GFP accumulation via proteasome inhibition; 67,000 tested, under 10 active; Ubiquitin-GFP reporter cells, proteasome inhibition, GFP fluorescence; response scale: untreated = 0%, 10 µM MG-132 = 100%; AID 526; Potency, µM (doses to about 45.9 µM), without a hit: top-dose activation (GFP accumulation), actives largely listed as activators; active means well fitted activation curve with a large enough effect, not every such curve was filed as active; inconclusive means small, poorly fitted or top-dose-only effect, or another doubt; inactive means no such curve, though single readings can be large or run the other way
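Reporter cells (U2OS, ubiquitin-G76V-GFP fusion) are plated overnight, then treated 4 hr at 37 °C with compound titrations from 46 uM down to 2.9 nM. Activity is scaled against untreated cells and 10 uM MG-132.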
USP2a inhib: blocks human ubiquitin-specific protease USP2a | Potency, µM (series often up to 38.3 µM), for the others: at the top dose activity change, negative = inhibition, most hits filed as inhibitors | USP2a enzymatic assay, qHTS inhibition | 0.1% of 60,000 active | O75604; further: nearly all actives have a fitted effect of over 60% in size
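USP2 core (20nM final) preincubated 30 min RT with compound, then Ub-PLA2 20nM and NBD C6-HPC 20uM final added; buffer 20mM Tris-HCl pH 8.0, 2mM CaCl2. Fluorescence Ex 460/Em 535 read at 0 and 2.5 h; normalized to NEM.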
Caspase-1 inhib: caspase-1 (human) inhibition, allosteric or competitive; P29466; Caspase-1 enzyme, Ac-WEHD-AFC fluorogenic rate; Potency, µM (top dose mostly 57.5 µM), without a hit: at the highest dose activity change, negative = inhibition, actives largely listed as inhibitors; 0.03% of 75,000 active; AID 900;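 further: plate controls were vehicle for no effect and no substrate for full effect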
15-hLO-2 inh: inhibitors of human 15-lipoxygenase 2 (ALOX15B); 0.56% of 110,000 active; Potency, µM (titrated, usually from 57.1 µM), without a hit: top-dose activity change, negative = inhibition, actives largely listed as inhibitors; AID 881; purified 15hLO-2, xylenol orange hydroperoxide absorbance; O15296; further: on the % scale 0 is the no-effect control and ±100 the full control effect; nearly all actives have a fitted effect of over 60% in size
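Read-out: hydroperoxide product oxidises ferrous iron, measured as xylenol orange complex via the 573-to-405 nm absorbance ratio after 30 min. Reaction: 50 nM enzyme, 15 min compound preincubation, 45 uM arachidonic acid, 90 min RT, Hepes pH 7.5 with Triton X-100.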
ALOX15 inhib: inhibitors of human 15-lipoxygenase (ALOX15); P16050; purified 15hLO-1, xylenol orange hydroperoxide absorbance; Potency, µM (series often up to 57.1 µM), for the others: at the top dose activity change, negative = inhibition, most hits filed as inhibitors; 1.4% of 74,000 active; AID 887; further: on the % scale 0 is the no-effect control and ±100 the full control effect; nearly all actives have a fitted effect of over 55% in size
Target sequence (P16050 whole entry, looked up): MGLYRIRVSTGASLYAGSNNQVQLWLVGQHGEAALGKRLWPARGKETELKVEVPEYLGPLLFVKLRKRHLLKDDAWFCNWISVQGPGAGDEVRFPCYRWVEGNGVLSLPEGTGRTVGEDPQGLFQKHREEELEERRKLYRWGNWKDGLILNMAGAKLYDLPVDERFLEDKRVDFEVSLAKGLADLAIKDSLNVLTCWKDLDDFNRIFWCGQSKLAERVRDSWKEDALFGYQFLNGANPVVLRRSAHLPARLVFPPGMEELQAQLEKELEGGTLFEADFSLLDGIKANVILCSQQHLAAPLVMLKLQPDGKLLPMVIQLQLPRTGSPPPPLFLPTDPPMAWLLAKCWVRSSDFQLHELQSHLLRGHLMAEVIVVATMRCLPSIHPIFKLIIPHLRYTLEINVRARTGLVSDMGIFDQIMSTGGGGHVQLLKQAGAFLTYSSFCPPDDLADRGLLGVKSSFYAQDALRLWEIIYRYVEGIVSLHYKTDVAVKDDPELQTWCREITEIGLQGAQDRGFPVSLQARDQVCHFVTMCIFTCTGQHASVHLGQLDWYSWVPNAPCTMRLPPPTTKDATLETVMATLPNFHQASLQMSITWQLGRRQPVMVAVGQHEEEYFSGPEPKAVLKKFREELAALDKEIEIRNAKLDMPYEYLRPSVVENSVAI
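Readout: Fe(III)-xylenol orange absorbance, 573-to-405 nm ratio as reaction progress. Enzyme 40 nM purified human 15hLO-1, substrate 50 uM arachidonic acid, 6 min RT after 15 min compound preincubation; Hepes pH 7.5 buffer with Triton X-100.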
Active calls of the source: *; ? = inconclusive; / = no result shown; ! = a repeat was not active; [ ] = dose if it differs, or a comment. Unless noted, the call rests on the fitted dose curve; in most records, active means well fitted curve in the direction sought with a large enough effect; inconclusive means small, poorly fitted or top-dose-only effect, or another doubt; inactive means no such curve, though single readings can be large; an effect the other way counts as inactive or inconclusive. Potency means the concentration at half of the fitted maximal effect.

SMILES | Casp7 inh | UbGFP stabilizer | USP2a inhib | Caspase-1 inhib | 15-hLO-2 inh | ALOX15 inhib
CCc1nnc(NC(=O)c2ccc(NS(=O)(=O)c3ccccc3)cc2)s1 | -4% | -1% | -10% | -1% | / | -9%
Cc1cccnc1NC(=S)NC(=O)c1cccs1 | / | / | / | / | -11% | /
CN(C)c1ccc(C(=C2C=CC(=[N+](C)C)C=C2)c2ccc(N(C)C)cc2)cc1 | -15% | / | 10µM* | -1% | ? | -3%
CC(C)=CCC/C(C)=C/CC/C(C)=C/CC/C(C)=C/CC/C(C)=C/CC/C(C)=C/CC/C(C)=C/CC/C(C)=C/CC/C(C)=C/CO | -1% | / | -12% | 1% | -5% | -1%
COc1ccccc1CNc1ncnc2ccc(-c3ccccc3C#N)cc12 | -7% | -7% | 217% | -4% | 34% | -11%
COc1ccc(CN2C(=O)c3cccnc3C2Nc2cc(Cl)ccc2OC)cc1 (configuration not stated) | -5% | 15% | 13% | 1% | ? | 16µM*
N#C/C(=C\c1ccc(N2CCOCC2)o1)c1nc2ccccc2[nH]1 | / | / | / | / | -28% | /
CC1(C)CC(=O)C(C(c2cccc(O)c2O)C2C(=O)CC(C)(C)CC2=O)C(=O)C1 | -1%[11.5 µM] | 2%[9.17 µM] | / | 5%[11.5 µM] | 1%[11.4 µM] | 18%[11.4 µM]
Cc1cc(-c2nnc(-c3ccccc3)c(-c3ccccc3)n2)c(C)o1 | -6% | -10% | 34% | -3% | ? | 25µM*
Cc1cc(C(=O)Nc2sc3c(c2C#N)CCC(C)C3)cs1 (configuration not stated) | -1% | 3% | 20% | -1% | -12% | -13%
c1coc(-c2nc(-c3ccco3)c(-c3ccco3)nc2-c2ccco2)c1 | ? | 2% | ? | / | -26% | 2µM*
COC(=O)c1ccc(CCc2cc(O)ccc2O)cc1 | 3%[11.5 µM] | -1%[9.17 µM] | / | -1%[11.5 µM] | 12%[11.4 µM] | 1.6µM*
Cc1cc(C)n2c(=S)[nH]nc2n1 | 0% | 10% | -4% | 3% | 6.3µM* | ?
O=C(NCCCN1CCOCC1)c1ccc(-n2c(=O)c(=O)[nH]c3ccccc32)cc1 | 0% | / | / | -3% | / | 0%
CCCCCCCC/C=C\CCCCCCCC(=O)O | -10% | / | / | -9% | -5% | -6%
CC(=O)C1=C(C)NC(SCC(=O)c2ccc(Cl)cc2)=C(C#N)C1c1ccco1 (configuration not stated) | ? | 4% | / | / | -13% | 13µM*
CSc1nnc2n(C3CCCCC3)c(=O)c3c4c(sc3n12)CCCC4 | / | / | / | / | 1% | /
Cc1cccc(N2CSC3=C(C#N)C(c4ccc(C)o4)CC(=O)N3C2)c1 (configuration not stated) | ? | -4% | ? | ? | ? | 1.6µM*
CC1=C(C#N)c2nc(N)c(C#N)c(C)c2/C1=C\c1ccccc1 | 0% | -5% | / | 1% | / | 40µM*
CC1(C)S[C@@H]2[C@H](C(=O)O)N=C(Cc3ccccc3)N2[C@H]1C(=O)O | 1%[11.5 µM] | 3%[9.17 µM] | / | 2%[11.5 µM] | 33%[11.4 µM] | 63%[11.4 µM]
Cc1cc(NC(=O)c2ccccc2-c2ccccc2C(=O)O)no1 | -1% | -2% | -2% | -2% | / | -18%
COc1nc(N)nc2c1ncn2[C@@H]1C[C@H](O)[C@@H](CO)O1 | 0%[11.5 µM] | 5%[9.17 µM] | / | -4%[11.5 µM] | -8%[11.4 µM] | 6%[11.4 µM]
Nc1cccc(C(F)(F)F)c1 | -10% | / | / | -2% | -2% | -6%
O=C(NCC1CCCO1)c1sc(=S)n2c1[nH]c(=O)c1ccc(C(=O)N3CCCCC3)cc12 (configuration not stated) | -3% | -4% | 2µM* | -14% | ? | ?
O=c1c(O)cccc2cc(O)c(O)c(O)c12 | -10% | / | 23% | 1% | -10% | 4µM*
SMILES | Casp7 inh | UbGFP stabilizer | USP2a inhib | Caspase-1 inhib | 15-hLO-2 inh | ALOX15 inhib
Cn1cccc1Cc1nnc(SCC(=O)Nc2nc3ccccc3s2)n1CCc1ccccc1 | -6% | 14% | 44% | -7% | -9% | -8%
CCOC(=O)c1sc(NC(=O)CSc2nnc(-c3ccco3)n2CC)c(C(=O)OCC)c1C | -13% | 1% | -47% | -4% | -9%[11.4 µM] | 6.3µM*
CC(N=C1NS(=O)(=O)c2ccccc21)c1ccccc1 (configuration not stated) | 0% | 0% | 9% | -2% | -2% | 9%
O=C(Cc1ccccc1)N1CCc2ccccc21 | / | / | / | / | 5% | /
Cc1nn(-c2ccccc2)c2[nH]c(=O)c(CNc3ccc(N4CCOCC4)cc3)cc12 | -4% | 15% | 21% | -9% | 16µM* | 13µM*
Cc1ccc(C(=O)N2CCN(c3ccc(Cl)cc3)CC2)cc1 | -2% | 4% | 4% | 0% | 6% | -8%
